Compounds with a hit are over-represented: about 2.8% of the library has one in this group of screens.
Pol kappa inh: blocks human DNA polymerase kappa activity; AID 588579; Potency, µM (series often up to 107 µM), for the others: at the highest dose activity, negative = inhibition, actives largely listed as inhibitors; Q9UBT6; purified Pol kappa, fluorescent DNA synthesis assay, 10 min; 400,000 compounds, 0.53% hits; also: potency is read from the fitted curve at half-maximal effect; % is scaled to controls: 0 for no effect and ±100 for the full control effect
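Pol kappa 10 nM + cpd, 15 min RT; start w/ substrate 50 nM final; fluorescence kinetic read, 0 and 10 min. Neg ctrl: buffer, no enzyme.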
WRN helicase inh: WRN helicase (human) inhibition; Q14191; WRN helicase unwinding, fluorescent forked duplex, kinetic; Potency, µM (series often up to 114 µM), for the others: top-dose activity change, negative = inhibition, most hits filed as inhibitors; 360,000 compounds, 0.46% hits; also: potency is read from the fitted curve at half-maximal effect; % is scaled to controls: 0 for no effect and ±100 for the full control effect; nearly all actives have a fitted effect of over 55% in size
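Kinetic fluorescence helicase assay: unwinding of a quenched forked DNA duplex (100 nM final) with 2 mM ATP final raises red fluorescence (525/598 nm). Compounds sat 15 min at room temperature with 20 nM WRN beforehand.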
POLH inh: DNA polymerase eta (human) inhibition | Q9Y253 | recombinant Pol eta, fluorescent DNA replication assay | Potency, µM (highest dose often 114 µM), inactives show at the highest dose activity change, negative = inhibition, actives largely listed as inhibitors | 390,000 compounds, 1.2% hits | AID 588591; also: potency is read from the fitted curve at half-maximal effect; % is scaled to controls: 0 for no effect and ±100 for the full control effect
Target sequence (Q9Y253 whole entry, looked up): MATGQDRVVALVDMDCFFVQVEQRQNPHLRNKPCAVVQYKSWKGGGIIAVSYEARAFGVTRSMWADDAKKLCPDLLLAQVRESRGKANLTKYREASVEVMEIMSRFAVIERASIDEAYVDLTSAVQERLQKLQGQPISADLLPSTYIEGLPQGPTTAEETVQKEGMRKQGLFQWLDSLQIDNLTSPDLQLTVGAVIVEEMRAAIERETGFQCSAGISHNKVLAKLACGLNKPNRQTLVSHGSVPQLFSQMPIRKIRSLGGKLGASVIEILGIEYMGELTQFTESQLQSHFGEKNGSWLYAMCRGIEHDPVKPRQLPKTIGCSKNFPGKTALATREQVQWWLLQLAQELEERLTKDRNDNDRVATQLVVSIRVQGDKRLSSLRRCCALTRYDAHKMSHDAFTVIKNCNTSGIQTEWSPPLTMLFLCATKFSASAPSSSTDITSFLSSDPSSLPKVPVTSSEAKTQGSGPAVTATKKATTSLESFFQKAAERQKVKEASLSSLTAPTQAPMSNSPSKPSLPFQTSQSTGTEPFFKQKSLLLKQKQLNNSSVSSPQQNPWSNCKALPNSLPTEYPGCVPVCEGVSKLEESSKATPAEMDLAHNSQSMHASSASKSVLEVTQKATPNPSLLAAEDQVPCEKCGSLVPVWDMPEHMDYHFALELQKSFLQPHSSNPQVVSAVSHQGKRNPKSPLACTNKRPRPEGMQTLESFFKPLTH
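Fluorescent replication assay: 50 nM final substrate added after a 15 min room-temperature compound preincubation with 10 nM enzyme. Signal taken at 0 min and again at 10 min.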
PI5P4K alpha inh: inhibitors of human PI5P4K alpha; P48426; PI5P4Kalpha enzyme, ADP-Glo luminescence, 60 min; active compounds read low; max response, %; 330,000 compounds, 1.2% hits; AID 652105; active = max response of -50% or lower; inconclusive = between -30% and -50%; inactive = -30% or higher; also: value at the top dose of about 77 µM; % is scaled to controls: 0 for no effect and ±100 for the full control effect
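PI5P4Kalpha ADP-Glo assay; 5 microM ATP final; 60 min RT reaction; HEPES pH 7.4/EGTA/CHAPS, 5% DMSO; controls lacking substrate or enzyme; luminescent end-point.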
Pol beta inh: blocks human DNA polymerase beta activity. P06746. Pol beta primer extension/strand displacement, fluorescence kinetic. Potency, µM (series often up to 114 µM), inactives show at the highest dose activity change, negative = inhibition, hits mostly inhibitors. 340,000 compounds, 1.3% hits. AID 485314; also: potency is read from the fitted curve at half-maximal effect; % is scaled to controls: 0 for no effect and ±100 for the full control effect
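Homogeneous kinetic assay of primer extension and strand displacement by 10 nM Pol beta, preincubated 15 min at room temperature with compound before 50 nM substrate (final) was added. Read at 0 and 10 min; four-parameter Hill fit.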
POLI inh: blocks human DNA polymerase iota activity | Q9UNA4 | Pol iota fluorescent replication assay, 10 min | AID 588590 | Potency, µM (highest dose often 115 µM), for inactives: at the highest dose activity, negative = inhibition, hits mostly inhibitors | 390,000 compounds, 1% hits; also: potency is read from the fitted curve at half-maximal effect
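Fluorescent replication assay read twice, at 0 min and 10 min after adding 50 nM (final) substrate. Enzyme (10 nM) and compounds were first incubated 15 min at room temperature; enzyme-free buffer wells were negative controls.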
Numbers without * were called inactive; ? = inconclusive; · = not tested or not shown; [ ] = another dose, or the depositor's remark. Unless noted, calls follow the shape of the dose curve; as a rule, active = well fitted curve in the direction sought with a large enough effect; inconclusive = small, poorly fitted or top-dose-only effect, or another doubt; inactive = no such curve, though single readings can be large; an effect the other way counts as inactive or inconclusive.

SMILES	Pol kappa inh	WRN helicase inh	POLH inh	PI5P4K alpha inh	Pol beta inh	POLI inh
O=C(O)c1cc(N/N=C/c2cccs2)ccc1Cl	·	·	·	·	22.4µM*	·
c1cncc(-c2nc(NCCN3CCOCC3)c3ccccc3n2)c1	1.2%[60.1 µM]	·	·	·	·	·
CCOC(=O)c1cccc2c1N[C@@H](c1ccc(F)cc1)[C@H]1CC=C[C@@H]21	-12.8%	·	-10.6%	·	?	36.0%
CCNc1nc(Cl)nc(-c2cn(-c3ccccc3)c3ccccc23)n1	-7.9%	-1.3%	2.8%	-8.3	79.4µM*	-18.0%
COc1cccc(NC(=O)CN2CCc3ccccc3C2)c1	-9.3%	6.2%	-16.2%	1.0	3.8%	-17.2%
CN(Cc1cccc(F)c1)C(=O)c1ccc(S(=O)(=O)N2CCOCC2)cc1	-3.0%	4.6%	-3.5%	1.8	·	-9.1%
Cc1ccc(C)c(C(C)NC(=S)NCc2ccc(F)cc2)c1 (stereo unspecified)	0.6%	-4.4%	-17.0%	4.9	?	63.0%
COc1ccc(C(=O)n2nc(-c3ccco3)nc2SC)cc1OC	-9.6%	?	?	-23.4	?	31.6µM*
O=C(C#Cc1ccccc1)c1ccc([N+](=O)[O-])cc1	2.5%	31.6µM*	-13.9%	-3.1	16.2%	34.4%
CC(=O)c1c(C)n(-c2cccc(C)c2)c2ccc(OC(=O)COc3ccccc3)cc12	7.0%	·	-8.5%	·	36.6%	24.5%
CN(C(=O)COC(=O)C1CCN(S(=O)(=O)c2ccc3c(c2)OCCO3)CC1)C1CCS(=O)(=O)C1 (stereo unspecified)	-10.8%	16.0%	-16.1%	-2.1	·	19.4%
CCCCNC(=O)N1CCN(c2ccnc3cc(Cl)ccc23)CC1	-3.3%	50.1µM*	?	0.9	1.6%	28.2µM*
COC(=O)c1c(SC)nc2ccccc2c1OCc1ccc(C)cc1C	-5.7%	·	-22.1%	·	-14.0%	17.6%
COc1c(OC2OC(C(=O)O)C(O)C(O)C2O)cc(O)c2c(=O)cc(-c3ccccc3)oc12 (stereo unspecified)	-33.0%	-0.9%	-9.5%	-3.7	19.3%	-9.1%
CCCN1CCN(CCCNC(=O)c2ccc3c(c2)sc2nc(-c4ccc(OCC)cc4)cn23)CC1	-11.7%	·	-24.4%	·	?	79.4µM*
CCCCCNC(=O)C(C1CC1)n1c(=O)c(-c2ccco2)nc2ccccc21 (stereo unspecified)	·	2.2%	·	-23.6	·	·
COc1c2ccc(OCC/C(C)=C/C(=O)C=C(C)C)cc2nc2occc12	-21.9%	-0.6%[11.6 µM]	44.7µM*	-19.7	·	?
O=C(Cc1ccc(S(=O)(=O)N2CCOCC2)s1)Nc1ccc(S(=O)(=O)N2CCCCC2)cc1	-13.2%	?	-10.9%	-25.5	·	-7.6%
CCOc1cc(/C=C2\CN(C)C/C(=C\c3ccc(O)c(OCC)c3)C2=O)ccc1O	-25.9%	3.4%[11.6 µM]	44.7µM*	0.7	20.1%	?
O=C(Nc1ccc(F)cc1)C(=O)C1C(=O)Nc2ccccc21 (stereo unspecified)	7.3%	-4.4%	-19.2%	-1.0	56.4%	89.1µM*
Cc1ccccc1OCc1nc2c3cnn(-c4cccc(F)c4)c3ncn2n1	9.4%	·	·	·	16.5%	30.3%
CC(C)CC(=O)Nc1nc(=S)ss1	-5.5%	-33.1%	1.1%	-53.2*	2.2%	?
O=C(CCCc1c[nH]c2ccccc12)NCCc1c[nH]c2ccccc12	-6.4%	-1.8%	89.1µM*	-4.7	-1.7%	29.5%
CCN(c1ccccc1)S(=O)(=O)c1cc(C(=O)NCc2ccco2)ccc1C	-14.2%	-4.1%[11.6 µM]	79.4µM*	?	·	?
COc1cc2nc(N(C)C)nc(N)c2cc1OC	-7.8%	-20.9%	4.6%	4.9	44.7µM*	?
SMILES	Pol kappa inh	WRN helicase inh	POLH inh	PI5P4K alpha inh	Pol beta inh	POLI inh
Cc1cc(C)cc(N(CC(=O)NC2CC3CCC2C3)S(C)(=O)=O)c1 (stereo unspecified)	-8.2%	12.0%	1.3%	-4.8	-1.0%	89.1µM*
Nc1nc(N)c(N=Nc2ccc(Cl)cc2)c(=O)[nH]1	-7.4%	-8.4%[11.6 µM]	?	-76.9*	-1.9%	-28.0%
Cc1csc(/C(=N\O)c2csc(C)n2)n1	-6.4%[60.1 µM]	-3.3%	3.5%	·	-10.0%	1.7%
CSc1nc(N)c(C(=O)Nc2ccc([N+](=O)[O-])cc2)s1	-1.6%	3.0%	-5.6%	-9.8	0.7%	-10.7%
CSC1=NSC2=NC(=O)/C(=C\c3ccc(OC(=O)c4ccco4)cc3)C(=N)N12	-30.7%	?	?	-53.0*	-28.8%	?
O=C(N/N=C/c1cccc([N+](=O)[O-])c1O)c1cccs1	-4.8%	-27.0%	-15.6%	-51.2*	-4.4%	-3.2%
COc1cccc(/C=N/NC(=O)c2ccc(COc3ccc(Cl)cc3Cl)o2)c1	-3.2%	-3.2%	-2.3%	-14.0	8.3%	6.3%
C=CCn1c(=O)[nH]c2cc(C(=O)N3CCN(c4cccc(Cl)c4)CC3)ccc2c1=O	-25.5%	-17.2%	?	-52.6*	-68.3%	89.1µM*
Cc1c(NS(=O)(=O)c2cccc(C(=O)NCc3ccco3)c2)c(=O)n(-c2ccccc2)n1C	-36.1%	?	?	-15.6	·	35.5µM*
O=[N+]([O-])c1ccc(Nc2nc(N/N=C/c3cccc(F)c3)nc(N3CCCC3)n2)cc1	-6.5%	-24.6%[57.1 µM]	-13.9%	-0.8	0.8%	2.3%
CCOc1cc(/C=C2\SC(=S)N(N3CCOCC3)C2=O)ccc1O	13.6%	-8.8%	-8.2%	-3.0	0.2%	12.4%
O=C(COC(=O)c1cccc2ccccc12)Nc1ncc(C(F)(F)F)cc1Cl	-3.8%	-5.7%	-3.6%	-11.6	0.2%	1.4%
CCCC(=O)N(Cc1cc2cc(OC)ccc2[nH]c1=O)c1ccccc1OC	·	3.1%	-8.0%	-0.6	·	·
CC(=O)c1ccc(NC(=O)C2CCC(CNS(=O)(=O)c3ccc4c(c3)CCCC(=O)N4)CC2)cc1 (stereo unspecified)	1.5%	·	-9.1%	·	23.6%	-15.4%
O=C(NN1C(=O)c2ccc(-c3ccc4c(c3)C(=O)N(NC(=O)c3cccnc3)C4=O)cc2C1=O)c1cccnc1	-18.1%	-32.2%	50.1µM*	?	?	50.1µM*
Cc1ccc(C(=O)/C=C/c2cc(C#N)n(C)c2C)cc1	3.4%	-12.5%	-9.9%	29.9	-18.0%	36.4%
O=C1ON=C(c2ccccc2)/C1=C/c1ccc(OS(=O)(=O)c2ccccc2)cc1	-29.4%	?	?	-69.0*	-8.8%	-2.6%
Cc1cccc(N/C(=N/S(=O)(=O)c2ccccc2)c2ccccc2)n1	2.6%	-1.3%	-15.3%	1.6	9.2%	15.1%
CN(Cc1ccco1)C(=O)C1CCCN(c2ncnc3c2nc2n3CCCCC2)C1 (stereo unspecified)	-12.3%	-6.4%	-6.0%	2.3	3.9%	-29.1%
CCCCC1=CC2=CC(=O)C(C)(OC(=O)c3cccs3)C(=O)C2=CO1 (stereo unspecified)	?	-33.3%	22.4µM*	-86.5*	·	?
CN1C=C/C(=C\c2cc[n+](C)c3ccccc23)c2ccccc21	1.2%	39.8µM*	-30.0%	-12.1	?	11.5%
C/C=C\C=C/C(=O)Nc1cccc(C2=NOC3(C2)C[C@@H](C(N)=O)N(C(=O)CCCCC)C3)c1 (stereo partly specified)	-3.8%	-1.8%	-11.1%	-66.6*	?	-14.6%

High-throughput results deposited in PubChem by National Center for Advancing Translational Sciences (NCATS).
